Test results as given in PubChem BioAssay AID746 (The Scripps Research Institute Molecular Screening Center, 2007).
Screen size: about 60,000 compounds; about 370 (0.62%) were called active. Cut-off read from the data, not from the text of the source: active = inhibition above about 17%; inactive = the rest. What follows is part of a selection rich in actives, with near analogues and random picks from the rest.

The molecules below were run against Mitogen-activated protein kinase 10 (Homo sapiens) (UniProt P53779) (assay: inhibition of human JNK3 enzyme – biochemical, purified enzyme, primary screen (AID 746;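 note: 0% = DMSO and 100% = reference inhibitor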)). Conditions: purified JNK3 kinase activity, HTS; at 8 µM; stronger effect = higher value.
Mitogen-activated protein kinase 10 (Homo sapiens), sequence (P53779 whole entry, looked up): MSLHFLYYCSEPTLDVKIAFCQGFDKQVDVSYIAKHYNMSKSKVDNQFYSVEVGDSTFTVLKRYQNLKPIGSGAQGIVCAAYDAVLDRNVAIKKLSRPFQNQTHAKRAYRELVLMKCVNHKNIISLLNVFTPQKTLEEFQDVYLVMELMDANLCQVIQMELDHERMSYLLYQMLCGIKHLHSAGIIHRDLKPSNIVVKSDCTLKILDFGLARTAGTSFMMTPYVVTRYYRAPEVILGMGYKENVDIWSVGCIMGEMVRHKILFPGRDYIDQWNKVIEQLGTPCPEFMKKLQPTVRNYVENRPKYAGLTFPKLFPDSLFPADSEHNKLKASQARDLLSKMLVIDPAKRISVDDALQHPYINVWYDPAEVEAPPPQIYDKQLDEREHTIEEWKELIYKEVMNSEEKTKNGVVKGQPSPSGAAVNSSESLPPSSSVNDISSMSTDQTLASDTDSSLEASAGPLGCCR
For C=CCN(c1ccc(C(N)=O)cc1)S(C)(=O)=O, the inhibition was 4.4% (inactive).
For CCCc1[nH]nc2c1C(c1ccc(OC(=O)c3ccco3)cc1)C(C#N)=C(N)O2 (configuration not stated), the inhibition was 6.15% (inactive).
With CCCc1cc(=O)[nH]c(SCC(=O)OCc2ccccc2)n1 the inhibition was -3.94% (inactive).
CC(C)n1c(SCC(=O)Nc2ccccc2N2CCCCC2)nc2c1c(=O)n(C)c(=O)n2C was tested, and the inhibition was 0% (inactive).
For CSc1nc(C)nc2c1c(=O)n(C)c(=O)n2C, the inhibition was 4.34% (inactive).
CCn1c(SCCC(C)C)nnc1-c1c[nH]c2ccccc12 was tested, and the inhibition was 2.85% (inactive).
For O/N=C(\c1ccc2c(c1)OCCO2)C1CCCCC1, the inhibition was -1.18% (inactive).
With NC(=O)c1ccccc1NC(=O)c1ccccc1F the inhibition was 13.4% (inactive).
For COC(=O)c1cccc(NC(=O)CN2CCC(NC(=O)c3cc(OC)c(OC)c(OC)c3)CC2)c1, the inhibition was 79.2% (active).
Cc1noc(C)c1S(=O)(=O)N(CC(=O)Nc1ccc2c(c1)OCCO2)c1ccc(C(C)C)cc1 was tested, and the inhibition was 0.66% (inactive).
With O=C1C(C=NCC2CCCO2)=C(O)c2ccccc21 (configuration not stated) the inhibition was 3.41% (inactive).
In the case of Cn1cnc2c1c(=O)n(Cc1c(Cl)cccc1Cl)c(=O)n2C, the inhibition is reported as 2.26% (inactive).
With Cc1cc(=O)n2c3c(cccc13)CCC2 the inhibition was 6.82% (inactive).
With CN(c1nc2ccccc2n2c(-c3ccco3)nnc12)S(=O)(=O)c1ccccc1 the inhibition was -4.26% (inactive).
With Cc1cc2c(=O)n(C)c(SCC(=O)c3cc4ccccc4o3)nc2s1 the inhibition was -3.37% (inactive).
With CCN(c1ccccc1)S(=O)(=O)c1ccc(N)cc1 the inhibition was 2.15% (inactive).
In the case of OCCCN1c2ccccc2Nc2nnc(-c3ccccc3)cc21, the inhibition is reported as 31.6% (active).
For O=C(NCc1ccco1)c1ccc(CS(=O)(=O)Cc2ccc(F)cc2)o1, the inhibition was 2.1% (inactive).
Cc1cc(/C=N/n2cnnc2)c(C)n1-c1cccc(C(=O)O)c1 was tested, and the inhibition was 0.73% (inactive).
O=C(CSc1nnc(-c2ccco2)o1)NCC(=O)c1ccccc1 was tested, and the inhibition was -0.03% (inactive).
With COc1ccc(-n2nc3c(c2NC(=O)Cc2cccc(C)c2)CS(=O)C3)cc1 (configuration not stated) the inhibition was 1.83% (inactive).
COc1ccccc1Cc1nc(-c2ccc(C)cc2)no1 was tested, and the inhibition was 4.84% (inactive).
For CCOC(=O)N1CCN(C(=O)CSc2ccc(Cl)cc2)CC1, the inhibition was -3.08% (inactive).
With CC(=NCc1ccc2c(c1)OCO2)C1=C(O)c2ccccc2C1=O the inhibition was 12.4% (inactive).
For O=C(CSc1nc2c(cnn2-c2ccc(F)cc2)c(=O)[nH]1)N1CCCCCC1, the inhibition was 1.45% (inactive).
With CCOC(=O)c1c(NC(=O)c2cccs2)sc(C)c1C the inhibition was 6.19% (inactive).
With Cc1ccnc(N2CCN(C(=O)CSc3nc4ccccc4nc3N3CCCCC3)CC2)c1 the inhibition was 6.1% (inactive).
For COc1cccc(-c2nc3n(n2)C(c2ccccc2Cl)C(C(N)=O)=C(C)N3)c1 (configuration not stated), the inhibition was 1.25% (inactive).
In the case of Fc1ccc(OCc2nn3c(Cn4nnc5ccccc54)nnc3s2)cc1, the inhibition is reported as -2.42% (inactive).
O=C(CN1CCN(C(=O)c2cccc(F)c2)CC1)Nc1ccccc1F was tested, and the inhibition was -3.2% (inactive).
In the case of CCn1nc(C(=O)OCC(=O)N2c3ccccc3CC2C)c2ccccc2c1=O (configuration not stated), the inhibition is reported as 1.01% (inactive).
For CC(=O)c1sc2nc(SCC(=O)N3CCCCC3)[nH]c(=O)c2c1C, the inhibition was 19.7% (active).
In the case of COCCCn1c2nc3ccccc3nc2c2c(=O)n(Cc3ccc(Cl)cc3)c(C)nc21, the inhibition is reported as 3.15% (inactive).
In the case of Nc1nnc(SCCN2C(=O)c3ccccc3S2(=O)=O)s1, the inhibition is reported as -1.92% (inactive).
For O=C(Nc1cccc2cccnc12)c1cccc(N2C(=O)CCC2=O)c1, the inhibition was 4.05% (inactive).
CC(CCc1ccccc1)NC(=O)c1ccc(Br)o1 (configuration not stated) was tested, and the inhibition was 3.4% (inactive).
COc1ncnc2c1N=C1CC(C)(C)CC(N)=C1S2 was tested, and the inhibition was -12.2% (inactive).
In the case of Cc1nnc(NC(=O)CSc2nccn2-c2cccc(C)c2C)s1, the inhibition is reported as -4.27% (inactive).
In the case of CCOCCCNS(=O)(=O)Cc1ccccc1, the inhibition is reported as 1.76% (inactive).
With Cc1ccc2nc3n(c(=O)c2c1)CCC3 the inhibition was -2.11% (inactive).
COc1cc(C(=O)Nc2nccs2)cc(OC)c1OC was tested, and the inhibition was 8.3% (inactive).
O=C(CSc1nnc(Cc2ccccc2)n1-c1ccccc1)N1CCOCC1 was tested, and the inhibition was -3.48% (inactive).
In the case of COc1ccc(-c2nc3n(c2Br)CCC3)cc1, the inhibition is reported as -4.37% (inactive).
CCOC(=O)CSc1nnc(NC(=O)c2cccc(S(=O)(=O)N3CCCCC3)c2)s1 was tested, and the inhibition was -2.01% (inactive).
For CCOc1ccc2nc(N3CCCN(C(=O)Nc4ccccc4C)CC3)c(C#N)cc2c1, the inhibition was 0.49% (inactive).
For Cc1cccn2c(=O)c3cc(C(=O)N4COCC4(C)C)n(C)c3nc12, the inhibition was 5.99% (inactive).
For Oc1ccc2nc(Cc3ccccc3)[nH]c2c1, the inhibition was 5.45% (inactive).
For Cc1cc(O)ccc1-c1cnc2ccccc2n1, the inhibition was 25.6% (active).
CCOc1ccc(CCNC(=O)C2CCN(c3ccc(N4CCOCC4)nn3)CC2)cc1OCC was tested, and the inhibition was -3.01% (inactive).
COc1c(O)cccc1-c1nnn(CCC(=O)OCC(=O)c2ccccc2)n1 was tested, and the inhibition was 0.11% (inactive).
With CCCn1c(SCC(=O)Nc2c(C)cccc2C)nnc1C(C)C the inhibition was -2.91% (inactive).
With Nc1nnc(C2CCCC2)s1 the inhibition was -0.19% (inactive).
In the case of CCCOc1ccc(C2C(C(=O)c3ccc(C)o3)=C(O)C(=O)N2CCCn2ccnc2)cc1 (configuration not stated), the inhibition is reported as 42.8% (active).
For O=c1c2c(nc3n1CCCCC3)sc1c(O)cccc12, the inhibition was 19.3% (active).
With CCc1ccccc1NC(=O)c1cccs1 the inhibition was 6.07% (inactive).
For COCCN1Cc2cccc(C(=O)Nc3ccccc3OC)c2C1=O, the inhibition was 2.47% (inactive).
For NC(=O)CSc1c[nH]c2ccccc12, the inhibition was 6.99% (inactive).
With CC1CSc2nnc(CCc3ccccc3)n21 (configuration not stated) the inhibition was 16.5% (inactive).
Cc1c(CN2CCC(C)CC2)c(=O)n(-c2ccccc2)n1C was tested, and the inhibition was 0.5% (inactive).
With CCOC(=O)c1sc(N(Cc2ccccc2)C(=O)CN2C(=O)CN(C)C2=O)nc1C the inhibition was 0.36% (inactive).
Cn1c(=O)[nH]c(=O)c2c1nc(N1CCN(CCO)CC1)n2CCSc1nc2ccccc2s1 was tested, and the inhibition was -3.17% (inactive).
In the case of CCCOc1ccc(C2c3c(oc4cc(C)c(C)cc4c3=O)C(=O)N2CCCN2CCOCC2)cc1 (configuration not stated), the inhibition is reported as 3.64% (inactive).
COc1ccc2c(c1)C=CC1(O2)N(CCO)c2ccccc2C1(C)C (configuration not stated) was tested, and the inhibition was -1.22% (inactive).
CC(C)CC(=O)N=C1SC2CS(=O)(=O)CC2N1CCc1ccccc1 (configuration not stated) was tested, and the inhibition was -1.83% (inactive).
For COC(=O)c1cc(NC(=O)CN2CCC(C(N)=O)(N3CCCCC3)CC2)cc(C(=O)OC)c1, the inhibition was -2.8% (inactive).
CCn1c(SCC(=O)c2ccc(Cl)s2)nnc1-c1cccs1 was tested, and the inhibition was -1.37% (inactive).
With CC(=NCc1ccco1)C1=C(O)c2ccccc2C1=O the inhibition was 32.9% (active).
